From PubChem BioAssay (NCI)
Compounds without any hit were thinned out: in the full panel of roughly 83,000, 20% have a hit.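 96-well plates, one dose, 48 hours. Percent growth reported; active if below 10.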 Active and inactive are the calls of the source.

How the values were obtained:
Assay in all cases: NCI-60 one-dose screen, 48 h (100 = growth as untreated, 0 = no growth, -100 = all killed)
Settings in all cases: 10 µM unless noted
[1] = test system: NCI-H23 lung
[2] = test system: NCI-H226 lung
[3] = test system: NCI-H322M lung
[4] = test system: HOP-62 NSCLC
[5] = test system: NCI-H460 lung
[6] = test system: HOP-92 NSCLC
[7] = test system: NCI-H522 lung
[8] = test system: A549/ATCC NSCLC
[9] = test system: 786-0 renal
[10] = test system: COLO 205 colon
[11] = test system: DU-145 prostate
[12] = test system: K-562 leukemia
[13] = test system: MALME-3M melanoma
[14] = test system: MDA-MB-231 breast
[15] = test system: RXF 393 renal
[16] = test system: SF-268 CNS
[17] = test system: SF-295 CNS
[18] = test system: SF-539 CNS
[19] = test system: UACC-257 melanoma
[20] = test system: M14 melanoma

Measured: growth

O=[N+]([O-])c1ccc(-c2cn(-c3ccccc3)c(-c3ccccc3)n2)cc1
active: [17] -21.1% | [19] -2.3%
inactive: [1] 78.7% | [2] 95.4% | [3] 40.5% | [4] 62.4% | [5] 35.3% | [6] 81.2% | [7] 44.6% | [8] 55.6% | [9] 92.5% | [10] 101% | [11] 109% | [12] 62.5% | [13] 141% | [14] 49.5% | [15] 65.3% | [16] 91.4% | [18] 116%

COc1cc(C2NN=C3c4ccccc4CCC32)cc(OC)c1OC (stereo not given)
active: [19] -36.4%
inactive: [1] 73.4% | [2] 62.6% | [3] 88% | [4] 82.3% | [5] 91.3% | [6] 62.4% | [7] 81.2% | [8] 42% | [9] 93.9% | [10] 89.3% | [11] 92.5% | [12] 42.8% | [13] 48.6% | [14] 48.4% | [15] 87.2% | [16] 84% | [17] 102% | [18] 85.4%

O=c1[nH]c(Nc2ccc(S(=O)(=O)O)cc2)nc2nc(Nc3ccc(NC(=S)Nc4ccccc4)cc3)nc(-c3ccc(O)cc3O)c12
inactive: [1] 102% | [2] 88.6% | [3] 125% | [4] 109% | [5] 105% | [6] 102% | [7] 91.9% | [8] 110% | [9] 104% | [10] 119% | [11] 133% | [12] 101% | [13] 98.8% | [14] 90.5% | [15] 115% | [16] 104% | [17] 121% | [18] 189% | [19] 139%

Clc1ccc2c(NC3CCC(NC4CCCCC4)CC3)ccnc2c1 (stereo not given)
active: [10] -71.5% | [12] 0.509% | [18] 0.613% | [19] -51.5%
inactive: [1] 68.1% | [2] 79.7% | [3] 109% | [4] 61.6% | [5] 77.5% | [6] 51.5% | [7] 62.2% | [8] 65.6% | [9] 59.8% | [11] 80.9% | [13] 34.6% | [14] 45.4% | [15] 51.2% | [16] 84.7% | [17] 60.1%

COc1cc2c(cc1OCCCCCn1c3ccccc3c3ccccc31)N=C[C@@H]1CCCN1C2=O
active: [1] -25.5% | [2] -91.8% | [4] -38.5% | [5] -84.3% | [6] -65.5% | [7] -22.3% | [8] -66.9% | [9] -92.9% | [10] -85.9% | [11] -53.3% | [12] -21.1% | [13] -64.7% | [14] -87.1% | [15] -80.7% | [16] -59.9% | [18] -85.8% | [19] -55.4%
inactive: [3] 16.2% | [17] 11.7%

S=C(S)NCCc1c[nH]c2ccccc12
inactive: [1] 99% | [2] 66.5% | [3] 99.9% | [4] 106% | [5] 103% | [6] 99.2% | [7] 79.8% | [8] 99.4% | [9] 100% | [10] 125% | [11] 107% | [12] 93.3% | [13] 99.1% | [14] 91.1% | [15] 106% | [16] 89.7% | [17] 95.7% | [18] 101% | [19] 104% | [20] 95.2%

Cc1ccc2nc(-c3cc4c([nH]c5ccccc54)c(-c4ccc(F)c(F)c4)n3)[nH]c2c1
inactive: [1] 84.1% | [2] 97.7% | [3] 103% | [4] 79.8% | [5] 83% | [6] 99% | [7] 65.7% | [8] 79% | [9] 99.6% | [10] 88% | [11] 80.8% | [12] 65.9% | [13] 120% | [14] 60.8% | [15] 88.5% | [16] 95.4% | [17] 88.7% | [18] 89.5% | [19] 104% | [20] 83.5%

COc1ccc(C2=C(c3cc(OC)c(OC)c(OC)c3)C(=O)CC2)cc1
active: [5] 0.331% | [7] -35.5% | [10] -27.9% | [11] -19.3% | [15] 1.23% | [17] 9.47% | [18] 0.222% | [20] 2.99%
inactive: [1] 14.2% | [2] 46.5% | [3] 47.8% | [4] 38.1% | [6] 40% | [8] 24.7% | [9] 28.9% | [12] 20.5% | [13] 35.3% | [14] 17.2% | [16] 33% | [19] 65.4%
